Bioassay records from PubChem BioAssay.
This is a sample that favours compounds with a hit; in the whole collection about 1.6% have one here.
PREPL inhibitor – human PREPL enzyme inhibition. Q4J6C6. recombinant PREPL, fluorescence polarization activity-based probe. inhibition, % at 5.96 µM. 320,000 compounds, 0.68% hits. AID 2751; in the data active = inhibition above about 43%
PME-1 primary – PME-1 (human) inhibition; Q9Y570; inhibition, % at 5.9 µM; 320,000 compounds, 0.53% hits; recombinant PME-1, FP-Rh probe fluorescence polarization;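 active = inhibition above the campaign mean of all compounds plus 3 SD, cut at about 26% in these data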;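 note: competitive labeling of PME-1 active site by serine hydrolase directed probe; inhibitors block probe labeling so polarization falls and inhibition rises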
Target sequence (Q9Y570 whole entry, looked up): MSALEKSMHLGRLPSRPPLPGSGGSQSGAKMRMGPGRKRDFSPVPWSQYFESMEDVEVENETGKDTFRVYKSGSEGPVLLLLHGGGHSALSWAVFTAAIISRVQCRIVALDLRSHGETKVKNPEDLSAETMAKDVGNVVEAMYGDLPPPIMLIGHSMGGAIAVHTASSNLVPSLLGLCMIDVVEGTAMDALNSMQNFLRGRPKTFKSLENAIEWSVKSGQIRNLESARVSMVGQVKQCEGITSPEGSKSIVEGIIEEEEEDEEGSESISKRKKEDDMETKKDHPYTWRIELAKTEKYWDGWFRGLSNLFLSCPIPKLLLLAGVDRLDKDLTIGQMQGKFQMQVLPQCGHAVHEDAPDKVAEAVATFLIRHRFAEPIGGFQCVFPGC
LYPLA1 inh – LYPLA1 (human) inhibition in PME1 counter-screen. O75608. recombinant LYPLA1, FP-Rh probe fluorescence polarization. inhibition, % at 5.9 µM. 320,000 compounds, 0.16% hits. AID 2174;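 active = inhibition above the mean of all tested compounds plus 3 SD, set per campaign, cut at about 14% in these data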;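 note: inhibitors block serine hydrolase probe labeling of LYPLA1 so polarization falls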
Target sequence (O75608 whole entry, looked up): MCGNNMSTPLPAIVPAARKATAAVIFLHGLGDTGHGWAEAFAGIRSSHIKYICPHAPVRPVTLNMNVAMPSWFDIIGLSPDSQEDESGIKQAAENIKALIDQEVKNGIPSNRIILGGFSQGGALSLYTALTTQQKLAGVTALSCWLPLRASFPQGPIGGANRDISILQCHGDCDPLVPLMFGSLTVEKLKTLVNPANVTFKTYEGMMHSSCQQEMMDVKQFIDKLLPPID
MEX-5 binding – C. elegans MEX-5 TCR-2 RNA binding activity; MEX-5/FITC-TCR2 RNA binding, fluorescence polarization; active compounds read low; 300,000 compounds, 0.38% hits; activity score (negative = inhibition of binding), % at 10 µM;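 active = inhibition past about -25% in most replicates, and total fluorescence under double the plate's negative control median, limit read from the data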
Fam108B counter – counter-screen for RBBP9 inhibitors: inhibitors of mouse Fam108B | recombinant Fam108B, FP-Rh probe fluorescence polarization | inhibition, % at 9.51 µM | 300,000 compounds, 0.33% hits | AID 1947;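 active = inhibition above the screen mean inhibition plus 3 SD, computed separately per campaign, cut at about 18% in these data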;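 note: inhibitors lower polarization as less probe binds the enzyme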
LYPLA2 counter – counter-screen for PME1 inhibitors: inhibitors of human LYPLA2 | O95372 | recombinant LYPLA2, FP-Rh probe fluorescence polarization | inhibition, % at 5.9 µM | 320,000 compounds, 0.38% hits | AID 2177;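 active = inhibition above the screen-wide mean plus 3 SD, limit set per campaign, cut at about 26% in these data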
LYPLA2 confirm – LYPLA2 (human) inhibition, confirmation counter-screen; shares compounds with LYPLA2 counter; recombinant LYPLA2, FP-Rh probe fluorescence polarization; inhibition, % at 5.9 µM; 1,100 compounds, 72% hits; AID 2232;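 active = mean inhibition across replicates above the hit cutoff set in the primary screen, cut at about 26% in these data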;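 note: blocked labeling of the enzyme by serine hydrolase FP-Rh probe lowers polarization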
LYPLA2 gel ABPP – inhibitors of human LYPLA2. inhibition, % at 20 µM. AID 652029. rhLYPLA2 in mouse brain proteome, gel ABPP FP-Rh. 150 compounds, 30% hits. shares compounds with LYPLA2 counter;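 active = inhibition of LYPLA2 enzyme probe labeling above about 50%, limit read from the data; inactive = inhibition below that limit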;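 note: loss of FP-Rh probe labeling of the LYPLA2 gel band measured as band density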
A number is an active result; . = inactive; ? = inconclusive; / = no result shown.

SMILES | PREPL inhibitor | PME-1 primary | LYPLA1 inh | MEX-5 binding | Fam108B counter | LYPLA2 counter | LYPLA2 confirm | others
CNC(=S)Nc1ccc(N2CCN(c3ccc(C(F)(F)F)cn3)CC2)nc1 | . | . | . | . | . | 53.8 | 64.8 | LYPLA2 gel ABPP=.
c1ccc(Nc2nn[nH]n2)cc1 | . | . | . | . | . | . | /
CC(C)(C)C(=O)Nc1ccc(C(=O)Nc2cccc(Oc3ccc(C(=O)O)c(C(=O)O)c3)c2)cc1 | . | . | . | . | . | 31 | .
Cc1nn(Cc2ccccc2)c2c1C(c1cccnc1)C(C#N)=C(N)O2 (stereo not drawn) | . | . | . | . | . | . | /
O=[N+]([O-])c1cccnc1SCc1ccccc1 | . | . | . | . | . | 38 | 49
COc1ccc(C2=NOC(COc3ccc4c(C)cc(=O)oc4c3)C2)c(OC)c1 (stereo not drawn) | . | . | . | . | . | 28.1 | .
Cc1ccc(S(=O)(=O)Nc2cccc(-n3cnnn3)c2)cc1C(=O)O | . | . | . | . | . | 33.0 | .
O=C(Nc1ccn(C2CC(OC(=O)c3ccccc3)C(CO)O2)c(=O)n1)c1ccccc1 (stereo not drawn) | . | . | . | . | . | 26 | .
Fc1ccccc1-n1[nH]nnc1=S | . | . | . | . | . | . | /
C#Cc1cccc(-n2nnc(C(C)=O)c2C)c1 | . | . | . | . | . | . | /
Cc1cccc(C)c1NC(=O)CSCc1cccc(CSCC(=O)Nc2c(C)cccc2C)n1 | . | . | . | . | . | . | /
Cc1ccc(C(=O)Nc2cccc(C(=O)NC3CCCCC3)c2)cc1 | . | . | . | . | . | 30.1 | 30.9
Cc1cc(=O)oc2cc(Oc3ncccc3[N+](=O)[O-])ccc12 | . | . | . | . | . | . | /
COc1ccc(CCNC(=O)c2cc(S(=O)(=O)N(C)c3ccccc3)ccc2Cl)cc1 | . | . | . | . | . | . | /
COc1ccc(NC(=O)c2cc(F)c(F)cc2Cl)cc1Cl | . | . | . | . | . | 27.5 | .
O=C(C1CCN(S(=O)(=O)c2cccnc2)CC1)N1CCN(c2ccc(Cl)cc2)CC1 | . | . | . | . | . | 38 | 42
Cc1nnc(Nc2ccc3c(c2)OCO3)c2ccccc12 | . | . | . | . | . | . | /
COc1ccc(-c2noc(CN(C(=O)c3ccc4c(c3)OCO4)C(C)C)n2)cc1 | . | . | . | . | . | . | /
Cc1cccc(C)c1NC(=O)COC(=O)c1ccccc1[N+](=O)[O-] | . | . | . | . | . | . | /
CCCCOc1cccc(C2C(C(=O)c3ccc(C)o3)=C(O)C(=O)N2c2nnc(C)s2)c1 (stereo not drawn) | / | / | / | . | / | / | /
CC(/C=C/C1(O)C(C)CC(O)CC1(C)C)OC1OC(CO)C(O)C(O)C1O (stereo not drawn) | . | . | . | . | . | . | /
CC(=O)c1ccc(N2CCN(c3ccc(S(=O)(=O)NCCN(C)C)cc3[N+](=O)[O-])CC2)cc1 | . | . | . | . | . | 28 | 31
CN=C1SC(CC(=O)Nc2ccc(F)cc2F)C(=O)N1/N=C(\C)c1cccc(OCC(=O)O)c1 (stereo not drawn) | . | . | . | . | . | 26 | .
CC1=C(C(=O)OCc2ccccc2)C(c2ccccc2OS(=O)(=O)c2ccc(C)cc2)NC(=O)N1CCCC(=O)O (stereo not drawn) | . | . | . | . | . | . | /
C#CCOCCOCCOCCNc1nc(N2CCOCC2)nc(N2CCN(C(=O)CCCCCCCCCCNC(=O)[C@H](CO)n3cc(CCCCCN)nn3)CC2)n1 | . | . | . | / | . | . | /
SMILES | PREPL inhibitor | PME-1 primary | LYPLA1 inh | MEX-5 binding | Fam108B counter | LYPLA2 counter | LYPLA2 confirm | others
CN(Cc1nc(-c2ccncc2)no1)S(=O)(=O)c1ccc(Cl)cc1 | . | . | . | . | . | 28.3 | 30.4
O=Cc1ccc(OCCOc2ccc([N+](=O)[O-])cc2)cc1 | . | . | . | . | . | 37 | .
C/C(N)=C(/C#N)C(=O)CSc1nc2ccccc2[nH]1 | . | . | . | . | . | . | /
CN(Cc1nc(-c2ccncc2)no1)S(=O)(=O)c1ccc(Br)cc1 | . | . | . | . | . | 37.2 | 35.5
CCC(C)n1c(=N)c(C#N)cc2c(=O)n3cccc(C)c3nc21 (stereo not drawn) | . | . | . | ? | . | . | /
O=[N+]([O-])c1ccc(OCCOCCOc2ccc([N+](=O)[O-])cc2)cc1 | . | . | . | . | . | . | /
COc1ccc(N2CCN(C(=O)C3CCN(S(=O)(=O)c4ccccc4)CC3)CC2)cc1 | . | . | . | . | . | 38 | 44
CC(C)[C@H](NC(N)=O)C(=O)NCCc1ccc(Cl)cc1Cl | . | . | . | . | . | . | /
CO/N=C/c1ccc(N2CCN(C(=O)c3cccc(C(F)(F)F)c3)CC2)c([N+](=O)[O-])c1 | . | . | . | . | . | 87.5 | 85.5
O=C(c1cc(COc2ccc(F)cc2Cl)on1)N1CCC(OCc2cccnc2)CC1 | . | . | . | . | . | 32 | 33
CCOC(=O)c1c(C)[nH]c(C(=O)COC(=O)[C@H](C)NC(=O)c2ccccc2Cl)c1C | . | . | . | . | . | . | /
CO/N=C/c1ccc(N2CCN(C(=O)c3ccc(Cl)cc3Cl)CC2)c([N+](=O)[O-])c1 | . | . | . | . | . | 48.1 | 50.1
COC(=O)CSc1nccc(C)n1 | . | . | . | . | . | 43.7 | .
COc1ccc(N2CCN(c3ncnc4c3nnn4Cc3ccccc3Cl)CC2)cc1 | . | . | . | . | . | 35 | 40
CC(C)n1cc(NC(=O)COc2ccccc2Cl)cn1 | . | . | . | . | . | . | /
O=C(NCCNc1ccc([N+](=O)[O-])cc1C(F)(F)F)c1ccccc1F | . | . | . | . | . | 27 | .
CCc1noc(C)c1C(=O)OCC(=O)N(CC)c1c(N)n(Cc2ccccc2)c(=O)[nH]c1=O | . | . | . | . | . | . | /
O=C(COC(=O)c1ccc2c(c1[N+](=O)[O-])C(=O)c1ccccc1C2=O)NC1CC1 | . | . | . | . | . | . | /
COc1ccc(Cl)cc1C(=O)Nc1cccc(-c2ccc3nncn3n2)c1 | . | . | . | . | . | 27.0 | 29.9
CCCCCCCCCc1nc2sc3c(c2c(=O)n1NC(=O)c1ccc([N+](=O)[O-])cc1)CC(C)(C)OC3 | . | . | . | . | . | . | /
